Results taken from PMC5869772, “Quantitative profiling of BATF family proteins/JUNB/IRF hetero-trimers using Spec-seq”.

How the values were obtained:
Test in all cases: Spec-seq (EMSA and sequencing of bound and unbound bands); 100 nM BATFx-JUNB, 1 uM dsDNA library, 50 mM K acetate, 20 mM Tris-acetate, 10 mM Mg acetate, 100 ug/ml BSA, pH 7.9, 10% glycerol, 30 min on ice; native 9% PAGE at 4 C; low values mean tight binding
Conditions in all cases: protein: recombinant;recombinant; tags: N-terminal mCherry-TEV, cleaved off;C-terminal 6His; copies: 1;1; dsDNA, one strand shown
BATF;JUNB = target: T1, BATF;JUNB (human;human, UniProt Q16520;P17275 1-125;148-347, |)
T1 sequence 1: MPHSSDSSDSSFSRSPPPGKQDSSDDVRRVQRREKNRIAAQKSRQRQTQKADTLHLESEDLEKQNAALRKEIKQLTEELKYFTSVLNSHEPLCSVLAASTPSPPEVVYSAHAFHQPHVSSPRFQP
T1 sequence 2: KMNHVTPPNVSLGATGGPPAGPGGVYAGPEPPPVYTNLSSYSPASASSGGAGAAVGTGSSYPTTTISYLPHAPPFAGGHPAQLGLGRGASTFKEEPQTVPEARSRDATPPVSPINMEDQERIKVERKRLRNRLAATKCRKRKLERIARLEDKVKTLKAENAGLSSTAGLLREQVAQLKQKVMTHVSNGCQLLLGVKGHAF
Outline: (§1)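 The protein, at 100 nM, was incubated with 1 μM double-stranded degenerate DNA library for 30 min on ice in NEB Cutsmart buffer with 10% glycerol, then resolved by native 9% PAGE at 4 °C. Excised bound and unbound bands were PCR-barcoded and Illumina-sequenced, and each sequence's relative binding energy in kT is −ln of its bound/unbound read-count ratio.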

BATF2 (bZIP);JUNB = target: T2, BATF2 (bZIP);JUNB (human;human, UniProt Q8N1L9;P17275 1-142;148-347, |)
T2 sequence 1: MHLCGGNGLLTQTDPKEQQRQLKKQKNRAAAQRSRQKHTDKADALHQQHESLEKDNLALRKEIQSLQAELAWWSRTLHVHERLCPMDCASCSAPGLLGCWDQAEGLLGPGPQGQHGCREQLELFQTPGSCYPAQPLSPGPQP
T2 sequence 2: T1 sequence 2
Outline: as §1

BATF3;JUNB = target: T3, BATF3;JUNB (human;human, UniProt Q9NR55;P17275 1-127;148-347, |)
T3 sequence 1: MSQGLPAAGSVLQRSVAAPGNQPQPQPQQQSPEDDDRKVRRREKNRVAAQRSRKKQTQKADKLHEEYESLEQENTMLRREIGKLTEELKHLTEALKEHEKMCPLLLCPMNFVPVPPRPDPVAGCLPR
T3 sequence 2: T1 sequence 2
Outline: as §1

| Sequence | binding signal (BATF;JUNB) [kT] | binding signal (BATF2 (bZIP);JUNB) [kT] | binding signal (BATF3;JUNB) [kT] |
| --- | --- | --- | --- |
| GATAGTCTCATTTTCACCCCGTGAAACTCAGTCATTGTTCCATTACAGTATCTGT | -0.328 | 0.236 | 0.0164 |
| GATAGTCTCATTTTCACCCCGTGAAATGACGCATTTGTTCCATTACAGTATCTGT | -0.475 | 0.109 | -0.479 |
| GATAGTCTCATTTTCACCCCGTGAAAAGACTCATTTGTTCCATTACAGTATCTGT | 0.016 | 0.734 | 0.446 |
| GATAGTCTCATTTTCACCCCGTGAAATGACTAAGTTGTTCCATTACAGTATCTGT | -0.456 | 0.286 | -0.104 |
| GATAGTCTCATTTTCACCCCGTGAAATGACGGCATTGTTCCATTACAGTATCTGT | -0.148 | 0.419 | -0.439 |
| GATAGTCTCATTTTCACCCCGTGAAATGACTCTCTTGTTCCATTACAGTATCTGT | 0.11 | 0.738 | 0.694 |
| GATAGTCTCATTTTCACCCCGTGAAATGACTCCGTTGTTCCATTACAGTATCTGT | 0.0406 | 0.724 | 0.582 |
| GATAGTCTCATTTTCACCCCGTGAAAGAGAGTCATTGTTCCATTACAGTATCTGT | -0.0937 | 0.318 | 0.155 |
| GATAGTCTCATTTTCACCCCGTGAAAAAGAGTCATTGTTCCATTACAGTATCTGT | -0.185 | 0.233 | 0.0775 |
| GATAGTCTCATTTTCACCCCGTGAAATGGCTCATTTGTTCCATTACAGTATCTGT | 0.393 | 1.11 | 0.838 |
| GATAGTCTCATTTTCACCCCGTGAAATGAGTTAATTGTTCCATTACAGTATCTGT | 0.138 | 0.697 | 0.279 |
| GATAGTCTCATTTTCACCCCGTGAAATGAGTTAGTTGTTCCATTACAGTATCTGT | 0.169 | 0.988 | 0.772 |
| GATAGTCTCATTTTCACCCCGTGAAATGACGTCTTTGTTCCATTACAGTATCTGT | -0.0562 | 0.447 | -0.318 |
| GATAGTCTCATTTTCACCCCGTGAAATGAGTGACTTGTTCCATTACAGTATCTGT | 0.0645 | 0.827 | 0.384 |
| GATAGTCTCATTTTCACCCCGTGAAATGAGACACTTGTTCCATTACAGTATCTGT | 0.71 | 1.71 | 1.3 |
| GATAGTCTCATTTTCACCCCGTGAAATGTCGTCATTGTTCCATTACAGTATCTGT | -0.357 | -0.113 | -0.976 |
| GATAGTCTCATTTTCACCCCGTGAAACTGTGTCATTGTTCCATTACAGTATCTGT | -0.318 | 0.116 | -0.22 |
| GATAGTCTCATTTTCACCCCGTGAAATGACTGAATTGTTCCATTACAGTATCTGT | -0.087 | 0.382 | 0.179 |
| GATAGTCTCATTTTCACCCCGTGAAAGGAGTCATTTGTTCCATTACAGTATCTGT | -0.0687 | 0.569 | 0.243 |
| GATAGTCTCATTTTCACCCCGTGAAATGACCCAATTGTTCCATTACAGTATCTGT | 0.427 | 0.768 | 0.601 |
| GATAGTCTCATTTTCACCCCGTGAAATCACGTCATTGTTCCATTACAGTATCTGT | -0.743 | -0.494 | -1.33 |
| GATAGTCTCATTTTCACCCCGTGAAATGACTCCTTTGTTCCATTACAGTATCTGT | 0.0649 | 0.734 | 0.584 |
| GATAGTCTCATTTTCACCCCGTGAAATGGGTCATTTGTTCCATTACAGTATCTGT | 0.293 | 0.704 | 0.458 |

| Sequence | binding signal (BATF;JUNB) [kT] | binding signal (BATF2 (bZIP);JUNB) [kT] | binding signal (BATF3;JUNB) [kT] |
| --- | --- | --- | --- |
| GATAGTCTCATTTTCACCCCGTGAAATCACTCATTTGTTCCATTACAGTATCTGT | -0.257 | 0.442 | -0.147 |
| GATAGTCTCATTTTCACCCCGTGAAATGACACACTTGTTCCATTACAGTATCTGT | -0.0204 | 0.55 | 0.362 |
| GATAGTCTCATTTTCACCCCGTGAAATGAGTCAGTTGTTCCATTACAGTATCTGT | -0.773 | -0.0533 | -0.715 |
| GATAGTCTCATTTTCACCCCGTGAAATGACTTACTTGTTCCATTACAGTATCTGT | 0.0298 | 0.563 | 0.342 |
| GATAGTCTCATTTTCACCCCGTGAAATGCCTCATTTGTTCCATTACAGTATCTGT | 0.532 | 1.18 | 1.01 |
| GATAGTCTCATTTTCACCCCGTGAAATGACTCAGTTGTTCCATTACAGTATCTGT | -0.786 | -0.202 | -0.697 |
| GATAGTCTCATTTTCACCCCGTGAAATGAGCCAGTTGTTCCATTACAGTATCTGT | 0.487 | 1.33 | 1.1 |
| GATAGTCTCATTTTCACCCCGTGAAATGACACAGTTGTTCCATTACAGTATCTGT | 0.189 | 0.717 | 0.492 |
| GATAGTCTCATTTTCACCCCGTGAAATTGGGTCATTGTTCCATTACAGTATCTGT | 0.183 | 0.516 | -0.0123 |
| GATAGTCTCATTTTCACCCCGTGAAAGTCAGTCATTGTTCCATTACAGTATCTGT | -0.0489 | 0.348 | 0.152 |
| GATAGTCTCATTTTCACCCCGTGAAATGACGTTATTGTTCCATTACAGTATCTGT | -0.288 | 0.0695 | -0.68 |
| GATAGTCTCATTTTCACCCCGTGAAATGAGTTATTTGTTCCATTACAGTATCTGT | 0.153 | 0.843 | 0.54 |
| GATAGTCTCATTTTCACCCCGTGAAATGAGTCGTTTGTTCCATTACAGTATCTGT | -0.00852 | 0.968 | 0.536 |
| GATAGTCTCATTTTCACCCCGTGAAACGACGTCATTGTTCCATTACAGTATCTGT | -0.501 | -0.195 | -1.03 |
| GATAGTCTCATTTTCACCCCGTGAAACTTAGTCATTGTTCCATTACAGTATCTGT | -0.834 | -0.172 | -0.762 |
| GATAGTCTCATTTTCACCCCGTGAAATGATTCATTTGTTCCATTACAGTATCTGT | -0.784 | -0.369 | -0.839 |
| GATAGTCTCATTTTCACCCCGTGAAATGACGCAGTTGTTCCATTACAGTATCTGT | -0.301 | 0.363 | -0.216 |
| GATAGTCTCATTTTCACCCCGTGAAATTGCGTCATTGTTCCATTACAGTATCTGT | -0.89 | -0.761 | -1.72 |
| GATAGTCTCATTTTCACCCCGTGAAATGACTCGATTGTTCCATTACAGTATCTGT | -0.328 | 0.519 | 0.109 |
| GATAGTCTCATTTTCACCCCGTGAAATGTGTCATTTGTTCCATTACAGTATCTGT | -0.52 | -0.022 | -0.44 |
| GATAGTCTCATTTTCACCCCGTGAAAATGTGTCATTGTTCCATTACAGTATCTGT | -0.713 | -0.258 | -0.757 |
| GATAGTCTCATTTTCACCCCGTGAAATGACACATTTGTTCCATTACAGTATCTGT | -0.137 | 0.424 | 0.0792 |
